# Source: ChEMBL document CHEMBL1157539, “Thousands of chemical starting points for antimalarial lead identification” (Nature, 2010)
# Experiments:
# Type in all cases: functional
# [1] = system: Plasmodium falciparum; test: GSK_TCMDC: Inhibition of Plasmodium falciparum 3D7 in whole red blood cells, using parasite LDH activity as an index of growth. Test compounds present at 2uM
# [2] = system: Plasmodium falciparum; test: GSK_TCMDC: Inhibition of Plasmodium falciparum Dd2 in whole red blood cells, using parasite LDH activity as an index of growth. Test compounds present at 2uM
# [3] = system: HepG2; test: GSK_TCMDC: Percent inhibition of human HepG2 cell line. Test compounds present at 10uM.
SMILES,Inhibition [1],Inhibition [2],Inhibition [3]
O=C(O)C(F)(F)F.OC1CCCN(Cc2ccc(-c3ccc(-c4nc5cc(F)ccc5[nH]4)cc3)cc2)C1 (stereo not given),100%,79%,55%
Cc1ccc(F)c(OCC2CCCN(c3ccc(C(=O)NC4CC4)cn3)C2)c1 (stereo not given),96%,94%,3%
CC(C)CCNC(=O)C1Cc2c([nH]c3cc(Br)ccc23)C2(CCN(CCc3ccccc3)CC2)N1 (stereo not given),97%,48%,14%
O=C(O)C(F)(F)F.O=S(=O)(/C=C/c1ccccc1)N(Cc1ccc(-c2ccc(CNCCOc3ccccc3)cc2)cc1)CC1CCCCN1 (stereo not given),99%,95%,99%
CCN(CC)CCCC(C)Nc1c2ccccc2nc2c1ccc1ccccc12.Cl (stereo not given),96%,34%,18%
Cl.O=C(NCCCCN1CCC(c2ccc3c(c2OC(=O)c2ccc(NC(=O)c4ccc(Cl)cc4)cc2)CCCC3)CC1)c1ccc(NC(=O)c2ccc(Cl)cc2)cc1,100%,99%,62%
CC1(C)C2C=C(CN3CCC(NC(=O)Nc4ccc(Cl)c(Cl)c4)CC3)C1CC2 (stereo not given),100%,33%,28%
COc1cc(CNCCCNc2cc(=O)c3ccccc3[nH]2)c2c(c1)C(C)CN2C(=O)OC(C)(C)C (stereo not given),96%,87%,0%
O=C(O)C(F)(F)F.c1cc(CNCCc2ccncc2)cc(-c2cccc(-c3nc4ccccc4[nH]3)c2)c1,100%,88%,21%
CCOc1cc(C(=O)NCCN(C(C)C)C(C)C)ccc1-c1nc2cc(Cl)ccc2[nH]1,100%,90%,4%
